Data from PubChem BioAssay (NCATS).
Values joined by “and” are separate entries in the source; they are usually repeats but may differ in a detail not shown here. Equal entries are not always repeated. Results filed as inconclusive are left out. Active and inactive are the calls of the source. Calls come from the whole dose curve; as a rule, active = well fitted inhibition curve with a large enough effect; inconclusive = small, poorly fitted or top-dose-only effect; inactive = flat fitted curve, though single readings scatter.

What follows are molecules tested on astro (assay: Drug repurposing screens with cells derived from glioblastoma tumor samples (AID 1345199; note: nearly all actives have a fitted effect of over 40% in size)). Conditions: viability, ATP luminescence, 48 h; series mostly up to 45.9 µM; activity, negative = cell killing: at the top concentration.
Description: CD133+ cells were isolated from GBM patient biopsies and cultured as neurospheres. Neurospheres from four patients were used to screen the NCATS pharmaceutical collection (NPC) library of approved drugs and bioactive compounds. […] The neurospheres were incubated with drugs for 48 hours in 1536-well format, then assayed with an ATP content cell viability assay. […] These hits were cherry picked to confirm activity in the four original GBM lines screened plus three other slower growing GMB lines (unable to yield enough cells for a full primary screen). Variable activities of the confirmed primary hits in the different GBM patient lines were observed. The patient line 206 responded to the greatest number of compounds and line 923 responded to the least amount of active compounds.
% is set by controls: 0 for no effect and ±100 for the full control effect; potency is the fitted concentration of half-maximal effect.

Structure (SMILES) | activity, negative = cell killing | Potency
O=C(O)Cc1ccccc1 | -19.3% (inactive) | 
COc1cc(CC(C)N)cc2c1OCO2 (stereo not given) | -17.9% [at 108 µM] (inactive) | 
CCOP(=S)(OCC)O/N=C(\C#N)c1ccccc1 | 0.326% (inactive) | 
Cc1nnc2n1-c1sc(CCC(=O)N3CCOCC3)cc1C(c1ccccc1Cl)=NC2 |  | inactive
Clc1ccc(C(OCCN2CCCCC2)c2ccccc2)cc1 (stereo not given) | -25.6% [at 21.2 µM] (inactive) | 
CN1C[C@@H](NS(=O)(=O)N(C)C)C[C@@H]2c3cccc4c3c(cn4C)C[C@H]21 | -15.6% (inactive) | 
Nc1ccc(N)cc1 | -10.3% (inactive) | 
O=C(CCCN1CCC(n2c(=O)[nH]c3ccccc32)CC1)c1ccc(F)cc1 | -18.4% [at 21.2 µM] (inactive) | 
CCN(CC)Cc1nccn1-c1ccc([N+](=O)[O-])cc1C(=O)c1ccccc1Cl | -0.691% (inactive) | 
CCCC(C)C1(CC)C(=O)N=C(S)NC1=O (stereo not given) | -10.5% (inactive) | 
CN1CCc2cc(Cl)c(O)cc2[C@H]2c3ccccc3CC[C@@H]21 | -23.4% (inactive) | 
CC(C)NCC(O)c1ccc(N)c(C#N)c1 (stereo not given) | -23.6% (inactive) | 
CCNc1nc(Cl)nc(NCC)n1 | 1.76% (inactive) | 
CCC1(c2cnc[nH]2)Cc2ccccc2C1 |  | inactive
COC(=O)C1=CCCN(C)C1 | -9.57% (inactive) | 
O=C(O)c1nn(Cc2ccc(Cl)cc2Cl)c2ccccc12 | -29.2% (inactive) | 
Oc1c(Br)cc(Br)cc1Br | -14.4% (inactive) | 
CN(C)C(=O)Oc1cc(OC(=O)N(C)C)cc(C(O)CNC(C)(C)C)c1 (stereo not given) | -14.1% [at 21.2 µM] (inactive) | 
COc1ccc(OC)c(CC(C)N)c1 (stereo not given) | -19.3% [at 108 µM] (inactive) | 
CC[n+]1c(-c2ccccc2)c2cc(N)ccc2c2ccc(N)cc21 |  | 8.91 µM (active) and 12.6 µM (active)

Structure (SMILES) | activity, negative = cell killing | Potency
CN1C(=O)CN=C(c2ccccc2)c2cc(Cl)ccc21 | -23% (inactive) | 
COc1ccc(CN2CCNCC2)c(OC)c1OC | -2.79% [at 21.2 µM] (inactive) | 
CCS(=O)(=O)C(C)(C)S(=O)(=O)CC | 2.51% (inactive) | 
COc1cc(C[C@@H](C)N)c(OC)cc1C | -20.4% [at 108 µM] (inactive) | 
CN1C(=O)[C@@H](NC(=O)c2cc3ccccc3[nH]2)N=C(c2ccccc2)c2ccccc21 | -29.7% (inactive) | 
NCc1cccnc1 | -10.8% (inactive) | 
CCCCCCCCCCCC[N+](C)(C)CCOc1ccccc1 |  | 20 µM (active)
CCc1cc(OC)c(C[C@H](C)N)cc1OC | -5.4% [at 108 µM] (inactive) | 
CCN(Cc1ccc(Cl)nc1)/C(=C/[N+](=O)[O-])NC | -18% (inactive) | 
C[C@]12CC[C@H]3[C@@H](CC=C4C[C@@H](O)CC[C@@]43C)[C@@H]1CC[C@@H]2O | -27.7% (inactive) | 
CC[C@H]1C[C@H]2[C@@H]3CCC4=CC(=O)CC[C@@H]4[C@H]3CC[C@]2(C)[C@H]1O | -25.1% (inactive) | 
c1cc2c(c(N3CCNCC3)c1)OCCO2 | -20.6% (inactive) | 
Cc1ccc(N=CN(C)C=Nc2ccc(C)cc2C)c(C)c1 | -12.3% (inactive) | 
CC(C)(O)C(Cl)(Cl)Cl | -13.2% (inactive) | 
CCCCC1C(=O)NC(=O)N(C2CCCCC2)C1=O (stereo not given) | -13.3% (inactive) | 
COc1ccc2[nH]cc(CCN(C(C)C)C(C)C)c2c1 | -12.2% [at 108 µM] (inactive) | 
COc1cc(CC(C)N)c(OC)cc1Br (stereo not given) |  | inactive
CN(C)CCc1c[nH]c2cccc(O)c12 | -18% [at 91.6 µM] (inactive) | 
C[C@H](N)[C@H](O)c1ccc(O)c(O)c1 | -23.3% (inactive) | 
O=c1n(Cl)c(=O)n(Cl)c(=O)n1Cl | -9.56% (inactive) | 
